POLK inh: inhibitors of human DNA polymerase kappa | Q9UBT6 | purified Pol kappa, fluorescent DNA synthesis assay, 10 min | Potency, µM (top dose mostly 107 µM), inactives show at the top dose activity, negative = inhibition, actives largely listed as inhibitors | 0.53% of 400,000 active | AID 588579; note: % is set by controls: 0 for no effect and ±100 for the full control effect
Target sequence (Q9UBT6 whole entry, looked up): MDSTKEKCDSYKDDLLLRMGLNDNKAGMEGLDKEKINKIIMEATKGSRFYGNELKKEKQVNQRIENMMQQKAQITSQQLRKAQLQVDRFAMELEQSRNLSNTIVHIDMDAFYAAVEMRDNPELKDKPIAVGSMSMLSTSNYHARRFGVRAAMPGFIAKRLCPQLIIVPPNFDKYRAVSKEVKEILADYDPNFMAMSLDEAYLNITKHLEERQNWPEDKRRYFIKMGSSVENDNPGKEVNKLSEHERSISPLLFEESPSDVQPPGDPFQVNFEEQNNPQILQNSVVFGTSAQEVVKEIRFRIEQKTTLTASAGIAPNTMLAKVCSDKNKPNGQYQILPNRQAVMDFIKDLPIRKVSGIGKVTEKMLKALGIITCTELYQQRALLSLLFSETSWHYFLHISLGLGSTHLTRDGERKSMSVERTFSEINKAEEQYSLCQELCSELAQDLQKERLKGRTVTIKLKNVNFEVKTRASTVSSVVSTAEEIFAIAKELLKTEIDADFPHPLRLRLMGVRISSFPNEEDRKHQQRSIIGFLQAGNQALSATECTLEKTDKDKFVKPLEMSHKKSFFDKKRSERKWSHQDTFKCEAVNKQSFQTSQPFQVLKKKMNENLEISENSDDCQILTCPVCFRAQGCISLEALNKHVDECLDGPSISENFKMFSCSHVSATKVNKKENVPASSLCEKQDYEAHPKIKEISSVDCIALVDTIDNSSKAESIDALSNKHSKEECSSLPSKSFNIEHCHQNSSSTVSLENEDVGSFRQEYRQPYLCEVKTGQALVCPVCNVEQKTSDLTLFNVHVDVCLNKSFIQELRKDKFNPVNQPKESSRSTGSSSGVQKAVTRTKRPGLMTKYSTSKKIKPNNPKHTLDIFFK
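Activity was followed as the change in fluorescence between reads at 0 and 10 min after starting the reaction with 50 nM substrate. Beforehand, 10 nM polymerase had been preincubated with compound for 15 min at room temperature.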
Pol beta inh: DNA polymerase beta (human) inhibition | P06746 | Pol beta primer extension/strand displacement, fluorescence kinetic | Potency, µM (highest dose often 114 µM), for inactives: at the top dose activity change, negative = inhibition, usual class: inhibitors | 1.3% of 340,000 active; note: % is set by controls: 0 for no effect and ±100 for the full control effect
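10 nM enzyme + cpd, 15 min RT; start with substrate 50 nM final; read 0 min and after 10 min RT. Corrected, normalized data; 4-parameter Hill curve fit.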
Pol iota inh: inhibitors of human DNA polymerase iota; Pol iota fluorescent replication assay, 10 min; Potency, µM (highest dose often 115 µM), without a hit: top-dose activity, negative = inhibition, hits mostly inhibitors; 1% of 390,000 active
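Pol iota at 10 nM preincubated 15 min with compounds at room temperature; reaction started with fluorescent substrate, 50 nM final. Fluorescence read kinetically at 0 and 10 min; buffer-only wells as negative control.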
APEX1 inh: inhibitors of human APE1 endonuclease; Potency, µM (titrated, usually from 65.8 µM), for the others: at the highest dose activity change, negative = inhibition, hits mostly inhibitors; recombinant APE1, TAMRA/BHQ-2 abasic DNA cleavage fluorescence; 0.35% of 350,000 active; AID 2517;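 note: plate controls were vehicle for no effect and reference inhibitor for full effect; nearly all actives have a fitted effect of over 55% in size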
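Kinetic fluorescence read (525 ex/598 em nm, three reads 60 s apart) of AP-site incision; signal = third minus first read. Enzyme 0.75 nM, dual-labelled THF duplex 50 nM, compound preincubation 15 min RT.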
POLH inh: DNA polymerase eta (human) inhibition | Q9Y253 | recombinant Pol eta, fluorescent DNA replication assay | Potency, µM (highest dose often 114 µM), inactives show at the top dose activity change, negative = inhibition, hits mostly inhibitors | 1.2% of 390,000 active; note: % is set by controls: 0 for no effect and ±100 for the full control effect
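Fluorescent replication assay: 50 nM final substrate added after a 15 min room-temperature compound preincubation with 10 nM enzyme. Signal taken at 0 min and again at 10 min.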
GLS inhibitor: glutaminase GLS (human) inhibition; O94925; GLS enzymatic activity, qHTS titration; Potency, µM (top dose mostly 45.5 µM), for the others: at the top dose activity change, negative = inhibition, hits mostly inhibitors; 0.21% of 410,000 active; AID 624170; note: % is set by controls: 0 for no effect and ±100 for the full control effect
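Assay buffer: 45 mM KH2PO4 pH 8.2, 0.02% Tween-20. hKGA acts on L-glutamine (1 mM solution added); product glutamate is reported by an oxidase/peroxidase Amplex Red coupling, with fluorescence taken at baseline and 30 min.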
* hit, by the source's call; ? = inconclusive; / = no result given; ! = a repeat was not active; [ ] = remark or other dose. In the library only some 2.4% were active in any assay of this set; here they are far more common. Calls come from the whole dose curve; as a rule, active = well fitted curve in the direction sought with a large enough effect; inconclusive = small, poorly fitted or top-dose-only effect, or another doubt; inactive = no such curve, though single readings can be large; an effect the other way counts as inactive or inconclusive. Potency is the fitted concentration of half-maximal effect.

SMILES	POLK inh	Pol beta inh	Pol iota inh	APEX1 inh	POLH inh	GLS inhibitor
O=S(=O)(Nc1nc2ccccc2nc1Nc1ccc2c(c1)OCCO2)c1cccs1	-42%	18µM*	?	-6%	?	5%
COc1cccc(NC(=O)Cn2nc(C)c3c(C)n(-c4ccccc4)nc3c2=O)c1	-13%[60.1 µM]	7%	89µM*	/	-5%	-14%
O=C(c1cc2nc(C3CC3)cc(C(F)F)n2n1)N1CCOCC1	79µM*	50µM*	?	5%	13µM*	-12%
COc1cc(OC)cc(C(=O)N[C@H](C(=O)OCC(=O)Nc2ccc(C(C)C)cc2)C(C)C)c1	-5%	3%[57.1 µM]	51%	-4%	-25%	-10%
O=C(COCc1cc(-c2ccc3c(c2)OCO3)on1)N1CCN(c2ccc(F)cc2)CC1	-1%	13%	79µM*	10%	-4%	1%
CCN(CCO)c1nc(SC)nc2c1sc1nc(-c3ccco3)c3c(c12)CCC3	?	7.1µM*	?	?	-15%	22%
Cc1cc(=O)oc(C)c1C(=O)NCCC(C)C	-1%	4%	1%[58.9 µM]	2%	-15%	4%
COc1cccc(N=C2NC(=O)/C(=C/c3cc([N+](=O)[O-])ccc3O)S2)c1	-11%	40%	?	?	28µM*	7%
COc1cc(C2CC(=O)Nc3c2c(=O)n(C)c2ncnn32)cc(OC)c1OC (stereo unspecified)	-7%	-12%	50µM*	/	-4%	-24%
COc1cccc2c(=O)c3cccc(N)c3[nH]c12	-12%	25µM*	-12%	-6%	?	18%
Cc1ccn2c(=O)nc(SCC(=O)N3CCC(Cc4ccccc4)CC3)nc2c1	-22%	/	?	4%	?	-5%
C/C(=N/NC(=O)Cc1c(C)[nH][nH]c1=O)c1ccc(O)cc1	-14%	2%	8%	0%	-13%	32%
CCOc1cc(CNC(=O)c2ccc(NC(=O)c3nsc4ccccc34)cc2)ccc1OC	2%[60.1 µM]	-17%	-8%	/	11%	-24%
COc1cc(/C=N\NC(=O)c2sc(N)nc2C)cc(OC)c1OC	?	28µM*	7.1µM*	-10%	?	25%
C=CCN(c1ccccc1)S(=O)(=O)c1cc2c(cc1C)N(C)CCO2	-4%	-22%	-17%	31%	-18%	28%
O=C(N/N=C/c1ccc([N+](=O)[O-])cc1)c1cccs1	?	32µM*	71µM*	?	?	-13%
CN(C)c1ccc(/C=c2\[nH]c(=O)/c(=C\c3ccc(N(C)C)cc3)[nH]c2=O)cc1	-14%	/	?	/	/	/
N#CNC(=Nc1cccc(Cl)c1)Oc1ccccc1	1%	18%	?	6%	-13%	0%
COC(=O)c1cccnc1-n1c(=O)c2cccnc2n(CC(=O)Nc2cccc(C(F)(F)F)c2)c1=O	-14%	-3%	-13%	/	-4%	0%
CCc1ccc(-c2ccc(SCC(=O)Nc3nnc(C)s3)nn2)cc1	-15%	40µM*	103%	-4%	-10%	4%
Cc1ccc(NCC(O)Cn2cnc3c2c(=O)n(C)c(=O)n3C)cc1 (stereo unspecified)	-11%	13µM*	195%	-10%	6%	0%
CCCCn1c(N)c(N(CCOC)C(=O)CC2CCCCC2)c(=O)[nH]c1=O	4%	/	20%	/	-9%	-3%
NS(=O)(=O)c1cc([N+](=O)[O-])ccc1NCc1cccnc1	-2%	0%	31%	44%	-21%	-1%
O=C(O)c1ccc(N2Cc3ccccc3C2)cc1O	?	45µM*	?	2%	5.6µM*	4µM*
